Values without a mark were called inactive. Calls of active or inactive are those of the source.

This assay in a line: plasmodial surface anion channel blockers, osmotic lysis – cell-based, P. falciparum Indochina, OD700, 2 h, primary screen (AID 1155).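 Also: lysis reports solute entry through the parasite surface anion channel PSAC.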 As to conditions: P. falciparum Indochina infected erythrocytes, higher = more signal, called active from +8 up or from −8 down.
As for `COC(=O)[C@@]1(Cc2ccc(OC)cc2)[C@H]2c3cc(C(=O)N(C)C)n(Cc4ccc(C)o4)c3C[C@H]2CN1C(=O)c1ccccc1`, the z-score was 0.057.
Turning to `CCCCCN1CC=CC23O[C@@H]4/C=C\CCC(C)OC(=O)C4[C@H]2C(=O)N(C(CO)C(C)C)[C@@H]3C1=O` (stereo partly specified), the z-score was 0.881.
In the case of `CCOC(=O)C[C@H]1[C@H](OC(=O)c2ccccc2-c2ccccc2)[C@@H](NC(=O)c2ccc3ccccc3n2)c2cc(OCCCO)ccc2N1C(=O)Cc1ccc(OC)cc1`, the z-score was 1.11.
As to `O=C1OCCC/C=C\[C@H]2OC34C=CCN(c5ccc6ccccc6c5)C(=O)[C@H]3N(CCO)C(=O)[C@@H]4C12` (stereo partly specified), the z-score is 0.476.
In the case of `O=C1N(Cc2ccccc2)c2ccccc2C[C@]12N=C(c1ccc(OCCCO)cc1)O[C@@H]2c1ccccc1`, the z-score was 15.7 (active).
In the case of `O[C@@H](Cc1ccccc1)[C@@H](/C=C/C1CC1)N(CC#Cc1ccccc1)Cc1ccccc1Br`, the z-score is 1.37.
Regarding `O=C(C1N=C(c2ccc(OCCCO)cc2)N(c2ccccc2)O1)N1CCCCC1` (stereo unspecified), the z-score is 1.66.
In the case of `CC(C)[Si]1(C(C)C)OCc2cc(-c3ccc(-c4ccc(Cl)c(Cl)c4)o3)nc(-c3ccccc3)c21` it was 0.394; in that of `COc1ccc([Si](C)(C)[C@@H]2[C@@H](CCO)O[C@]3(C(=O)N(Cc4ccccc4)c4ccc(NC(=O)[C@H](C)O)cc43)[C@H]2C)cc1`, 2.77.
Regarding `COc1cc(NN2C(C(O)c3ccc(N(C)C)cc3)C=CC3C(=O)N(c4ccccc4)C(=O)C32)cc(OC)c1OC` (stereo unspecified), the z-score is -0.891.
In the case of `Cn1cccc1C(O)C1C=CC2C(=O)N(c3ccccc3)C(=O)C2N1Nc1ccccc1` (stereo unspecified) it was 1.31; in that of `CCOC(=O)C=Cc1cccc(C)c1O`, -0.0712; in that of `COC(=O)C1=CC(CCCO)=CC(c2cccs2)N(Cc2cccc(OC(F)(F)F)c2)C=C1C(=O)OC` (stereo unspecified), 1.34.
In the case of `[N-]=[N+]=Nc1ccccc1[C@@H]1OC(c2ccc(OCCCO)cc2)=N[C@]1(Cc1ccccc1)C(=O)N1CCCCC1` it was 32.7 (active); in that of `C=CCNC(=O)[C@@H]1[C@H]2C(=O)O[C@H](c3ccccc3)[C@H](c3ccccc3)N2[C@H](c2ccc(O)cc2)[C@@]12C(=O)N(C(=O)OCCOC)c1ccc(C#CC3=CCCCC3)cc12`, 0.836.
Take `CCOC(=O)C[C@H]1[C@H](OC(=O)c2cc3ccccc3oc2=O)[C@@H](NC(=O)CC(C)C)c2cc(OCCCO)ccc2N1C(=O)c1ccc2ccccc2n1`: the z-score was 1.25.
Take `NCCCCCNC(=O)[C@@H]1C[C@@H]2C(=O)N[C@@H](CCCCN)C(=O)N2[C@@H]1c1ccc(O)cc1`: the z-score was 1.74.
As for `CC(C)C(CO)N1C(=O)[C@@H]2C3C(=O)OCCC/C=C\[C@H]3OC23C=CCN(Cn2nnc4ccccc42)C(=O)[C@@H]13` (stereo partly specified), the z-score was -0.364.
For `[N-]=[N+]=NCc1ccccc1C[C@@]1(C(N)=O)N=C(c2ccc(OCCCO)cc2)O[C@@H]1c1ccccc1`, the z-score is 19.2 (active).
As for `CCOC(=O)C[C@H]1[C@H](OC(=O)c2ccc(C(=O)c3ccccc3)cc2)[C@@H](NC(=O)CC(C)C)c2cc(OCCCO)ccc2N1C(=O)c1ccccc1`, the z-score is 0.966.
Turning to `CC(C)[Si](C#C[Si](C(C)C)(C(C)C)C(C)C)(O[C@H](c1ccccc1)c1cn(Cc2ccccc2)nn1)C(C)C`, the z-score is 0.267.
In the case of `COC(=O)C/C=C/C[C@]1(O)C(=O)N(C)c2ccccc21` it was -0.562.
For `CN1C(=O)C2C=CC(C(O)c3cccn3C)N(Nc3ccc([N+](=O)[O-])cc3[N+](=O)[O-])C2C1=O` (stereo unspecified), the z-score is 1.31.
For `C=CCN1Cc2ccccc2[C@@H]2OC(c3ccc(OCCCO)cc3)=N[C@]2(CC=C)C1=O`, the z-score was 7.24.
In the case of `CCCC=C(CCC)[C@@H](NP(=O)(c1ccccc1)c1ccccc1)c1ccc(-c2ccccc2)cc1` it was 0.766.
In the case of `C=C(COC)C(=O)CC[C@@H](OC(C)=O)c1cccc(OCCO)c1` it was 1.11; in that of `CCOC(=O)C1=CC[C@@H](c2ccccc2F)N(S(=O)(=O)c2ccc(C)cc2)[C@H]1c1ccccc1`, 1.17; in that of `O=C1O[C@H](c2ccccc2)[C@H](c2ccccc2)N2[C@H]1[C@@H](C(=O)O)[C@]1(C(=O)Nc3ccc(C#CCCO)cc31)[C@H]2c1ccccc1OCCO`, -0.353.
As for `COc1cc2c(cc1O)C(C1CC1)N(C)CC2` (stereo unspecified), the z-score is 0.546.
In the case of `COC(=O)[C@@]1(Cc2ccc(OC)cc2)[C@H]2c3cc(C(=O)N4CCCC4)n(CCO)c3C[C@H]2CN1C(=O)c1ccccc1` it was 0.766.
As for `[N-]=[N+]=Nc1ccccc1C[C@]1(C(=O)N2CCOCC2)COC(c2ccc(OCCCO)cc2)=N1`, the z-score was 7.83.
In the case of `O=C1C2C=CC(C(O)c3ccco3)N(Nc3ccccc3F)C2C(=O)N1c1ccccc1` (stereo unspecified) it was 1.05.
In the case of `CCCCCN1CC=CC23O[C@@H]4/C=C\CCCOC(=O)C4[C@H]2C(=O)N(C(C)CO)[C@@H]3C1=O` (stereo partly specified) it was 0.175; in that of `COC(=O)c1c(CC[C@@H](CO)NC(=O)N2CCC[C@H]2Cn2cc(C3(O)CCCCC3)nn2)oc(C(C)=O)c1C(=O)OC`, 0.092.
In the case of `CCCCNC(=O)c1ccc(C#CC(C)(C)C)c(OC(C)=O)c1` it was 0.802.
Consider `COc1ccccc1CN1C(=O)c2ccccc2[C@](Cc2ccccc2I)(C(=O)O)[C@@H]1c1ccc(CO)cc1`, for which the z-score was 1.09.

These data come from PubChem BioAssay.
